Measurements from PubChem BioAssay (NCI).
About 79,000 compounds went through this panel and 15% of them were active in at least one assay; those are over-represented in the sample as a whole. Active and inactive are the calls of the source. No stated cut-off is given here; in the data, active means growth inhibition above about 70%; inactive means the rest.

What was measured:
[1] = NCI Yeast Anticancer Drug Screen. Data for the rad50 strain (AID 155);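 further: 0% = growth of vehicle-only cultures of the same strain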; conditions: S. cerevisiae rad50 strain growth inhibition; at 50.0 µM; hits give high values
Summary of the method: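 DNA repair mutant yeast, compound exposure, growth read-out; inhibition is taken relative to vehicle.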

[2] = NCI Yeast Anticancer Drug Screen. Data for the mec2-1 strain (AID 157); conditions: S. cerevisiae mec2-1 strain, at 50.0 µM, hits give high values
Summary of the method: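 Test agents were screened against the mec2-1 yeast strain, with defined DNA repair or cell cycle alteration. Growth was scored as inhibition against vehicle-only controls.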

[3] = NCI Yeast Anticancer Drug Screen. Data for the sgs1 mgt1 strain (AID 161);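 further: 0% = growth of cultures given vehicle only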; conditions: S. cerevisiae sgs1 mgt1 strain, at 50.0 µM, hits give high values
Summary of the method: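 Inhibition of yeast growth, normalised to vehicle-treated controls, is reported for a strain bearing genetic alterations in DNA damage repair.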

[4] = NCI Yeast Anticancer Drug Screen. Data for the cln2 rad14 strain (AID 165);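 further: 0% = growth equal to vehicle treated cultures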; conditions: S. cerevisiae cln2 rad14 strain, at 50.0 µM, hits give high values
Summary of the method: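 Growth of compound-exposed yeast (cln2 rad14 genotype) measured and expressed as inhibition relative to vehicle.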

[5] = NCI Yeast Anticancer Drug Screen. Data for the bub3 strain (AID 167); conditions: S. cerevisiae bub3 mutant strain, at 50.0 µM, hits give high values
Summary of the method: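 In this screen, a yeast mutant lacking normal mitotic checkpoint function is challenged with compound. Relative growth versus vehicle gives the inhibition value.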

[6] = NCI Yeast Anticancer Drug Screen. Data for the mlh1 rad18 strain (AID 175); conditions: S. cerevisiae mlh1 rad18 strain growth inhibition; at 50.0 µM; hits give high values
Summary of the method: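 In this whole-cell yeast screen, a strain with altered DNA damage repair is challenged with compound, and its growth is measured against matched vehicle-treated controls.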

Measured: growth inhibition

CN(C)Cc1cc(C(=O)O)ccc1O
inactive: [1] 10.1% | [2] 13.1% | [3] 9.45% | [4] -29% | [5] 2.85% | [6] -0.75%

NNC(=O)CC1(O)CCCCC1
inactive: [1] -0.35% | [2] -9.2% | [3] 2.3% | [4] 0.4% | [5] -17.1% | [6] -19.8%

CS(=O)(=O)N(CCC#N)c1ccc(/C=N/NC(=O)CC(=O)Nc2cccc(Cl)c2)cc1
inactive: [1] -6.75% | [2] 18.1% | [3] 10.7% | [4] 19.6% | [5] -6.15% | [6] 8.65%

O=C(O)C(Oc1ccccc1)Oc1ccccc1
inactive: [1] -24.7% | [2] -13.2% | [3] -11.8% | [4] 5.85% | [5] 6.6% | [6] -4.95%

C1CSCCCSCCSCCCSC1
inactive: [1] -15.1% | [2] -9.45% | [3] 3.6% | [4] 5.3% | [5] 0.2% | [6] 4.45%

CN(C)C(=N/O)/C(=N\O)N(C)C
inactive: [1] -5.05% | [2] -25% | [3] -23.1% | [4] -6.35% | [5] -23.8% | [6] -0.2%

CC1(CCl)Nc2ccccc2C(=O)N1c1ccc(F)cc1 (stereo unspecified)
inactive: [1] -7.55% | [2] -21.9% | [3] -0.9% | [4] 1.4% | [5] 14.6% | [6] -3.35%

CN1CCCC1
inactive: [1] 2.05% | [2] 8.8% | [3] -2.15% | [4] 1.1% | [5] 16.6% | [6] -8.2%

COC1OC(COC(=O)c2ccccc2)C(OC(=O)c2ccccc2)C1NC(C)=O (stereo unspecified)
inactive: [1] 14.1% | [2] 18.7% | [3] 12.7% | [4] 62.1% | [5] 39.1% | [6] 28.4%

O=C(O)CN1C(=O)/C(=C\c2ccc3ccccc3n2)SC1=S
inactive: [1] 1.9% | [2] 18.9% | [3] 2.85% | [4] -14.1% | [5] 0.4% | [6] 20.6%

N#Cc1[nH]cnc1O
inactive: [1] -9.6% | [2] -10.4% | [3] -11.4% | [4] 7.7% | [5] 17.4% | [6] -5.85%

NC(=S)N/N=C1/C(=O)N(c2ccccc2)C(=O)C1C(=O)Nc1ccccc1 (stereo unspecified)
inactive: [1] 46.2% | [2] 16.8% | [3] 38% | [4] 0.9% | [5] -0.25% | [6] 39.1%

C=C(Cl)C(=O)O
inactive: [1] -11.3% | [2] -20.2% | [3] 18.9% | [4] -0.55% | [5] -25.4% | [6] -7.55%

CC(C)(C)CC(C)(C)c1ccc2c(c1)NC(C1Nc3cc(C(C)(C)CC(C)(C)C)ccc3O1)O2 (stereo unspecified)
inactive: [1] 8.05% | [2] -5.8% | [3] -4.55% | [4] -4.4% | [5] -2.6% | [6] 10.8%

CSCCC(N)C(=O)NCCS(=O)(=O)O (stereo unspecified)
inactive: [1] -22.4% | [2] 1% | [3] 14.8% | [4] -8% | [5] 17.1% | [6] 8.25%

c1csc(-c2sc(-c3ccsc3)cc2Cc2ccsc2)c1
inactive: [1] -23.1% | [2] -20.1% | [3] -32.9% | [4] -14.4% | [5] -26.6% | [6] -23.3%

COC1=C(C(c2cc(OC)c(OC)c(OC)c2)c2cc3c(cc2OC)OCO3)C(=O)OC1 (stereo unspecified)
inactive: [1] -18.6% | [2] -5.9% | [3] -2.9% | [4] 6.25% | [5] 1.1% | [6] 13.4%

CCOc1ccc(OCC)c(C(=O)CCC(=O)Nc2ccc(Br)cc2)c1
inactive: [1] -8.9% | [2] -2.9% | [3] -8.3% | [4] -12.8% | [5] 1.45% | [6] -6.75%

O=c1c(SCc2ccccc2)c(N2CCOCC2)cnn1-c1ccccc1
inactive: [1] 28.4% | [2] -1.85% | [3] 22.8% | [4] 30.1% | [5] 22.1% | [6] 7.75%

C[N+](C)([O-])CCNC(=O)c1cccc2cc3ccccc3nc12
inactive: [1] -9.8% | [2] -8.9% | [3] -23.5% | [4] 4.3% | [5] 10.2% | [6] -46%

CCN(CCC#N)C(=S)Nc1ccc(C)c(C)c1
inactive: [1] -9% | [2] -8.55% | [3] 0% | [4] 1% | [5] -8.6% | [6] 0.1%

CCCCCCCCCCCCCCCCOc1ccccn1
inactive: [1] -9.75% | [2] -20.6% | [3] -14.8% | [4] -18.8% | [5] -21.6% | [6] -6.9%

COc1ccccc1C(=O)C(CN(C)C)CN(C)C
inactive: [1] -2.5% | [2] -19.2% | [3] 6.65% | [4] 15.3% | [5] -23.3% | [6] 13.7%

CCCCN(CCCC)CC(O)c1cc2ccc(Cl)cc2nc1-c1ccc(Cl)cc1 (stereo unspecified)
inactive: [1] 65.2% | [2] 41.7% | [4] 8.35% | [5] -6.15%
active: [3] 85.5% | [6] 78.8%

COC(=O)c1cc(C)c2c3ccccc3n(C)c2c1C(=O)OC
inactive: [1] 19.6% | [2] -0.4% | [3] -8.9% | [4] -1.5% | [5] -9.9% | [6] -13.5%

CC(=O)OC1CCC2(C)C3CCC4(C)C(C(C)CCCC(C)C)CCC4C3CC(=O)C23CC13 (stereo unspecified)
inactive: [1] 32% | [2] -3.85% | [3] 13.2% | [4] 6.9% | [5] -6.3% | [6] 17.9%

O/N=C\c1cc2ccccc2c[n+]1Cc1ccc2ccccc2c1Br
inactive: [1] 9.25% | [2] 32.1% | [3] 44.6% | [4] 48% | [5] 2.9% | [6] 38.8%

O=C1NC(=O)N2CCCOC2C1c1ccccc1 (stereo unspecified)
inactive: [1] 0.2% | [2] -5.5% | [3] 0.4% | [4] -10.2% | [5] -2.7% | [6] 22.3%

CCCCCCCCCCCCCCCCO
inactive: [1] -14.4% | [2] -14.2% | [3] -13.6% | [4] -16.3% | [5] -15.2% | [6] -12.4%

CCOc1c(OC)cc(C2c3cc4c(c(OCC)c3CC3COC(=O)C32)OCO4)cc1OC (stereo unspecified)
inactive: [1] 36.8% | [2] 16.1% | [3] 48.6% | [4] 28.1% | [5] 19.8% | [6] 0.25%

CCCC(=O)Oc1ccc(C)cc1C(C)(C)C
inactive: [1] 6.65% | [2] -22.2% | [3] -4.95% | [4] 9.5% | [5] -10.2% | [6] 4.25%

CCCCCC1OCC(C)(C)CO1
inactive: [1] 3.95% | [2] -2.05% | [3] -5.45% | [4] -9.3% | [5] -3.05% | [6] -9.6%

NC(=S)NNCC(=O)CC(O)(C(F)(F)F)C(F)(F)Cl (stereo unspecified)
inactive: [1] -21.2% | [2] -6.95% | [3] -21.6% | [4] -21.9% | [5] 21.4% | [6] -0.65%

CC(C)(C)CC(C)(C)c1cc2c(O)c(c1)Cc1cc(C(C)(C)CC(C)(C)C)cc(c1O)Cc1cc(C(C)(C)CC(C)(C)C)cc(c1O)Cc1cc(C(C)(C)CC(C)(C)C)cc(c1O)Cc1cc(C(C)(C)CC(C)(C)C)cc(c1O)Cc1cc(C(C)(C)CC(C)(C)C)cc(c1O)C2
inactive: [1] 7.4% | [2] 3.05% | [3] 18.4% | [4] 18.9% | [5] 4.95% | [6] 9.55%

O=C(NNC1=NCCN1Cc1ccccc1)c1cccc(Cl)c1
inactive: [1] -6.1% | [2] -25.4% | [3] 13.3% | [4] 14.6% | [5] -0.8% | [6] 2.15%

CCC(C)(C(=O)O)c1ccccc1 (stereo unspecified)
inactive: [1] 4.1% | [2] -5.85% | [3] -3.95% | [4] -15.1% | [5] -42.5% | [6] 15.7%

CCOC(=O)Cc1ccc2c(c1)sc1nc(-c3ccc(OC)cc3)cn12
inactive: [1] 38.8% | [2] 19.5% | [3] 21.2% | [4] 32.3% | [5] 31.1% | [6] 18.6%

CCC1COS(=O)(=O)CS(=O)(=O)O1 (stereo unspecified)
inactive: [1] -27.6% | [2] -16.2% | [3] -3.35% | [4] -40.9% | [5] 11.8% | [6] 3.1%

Nc1c(Br)cc2c([nH]c(=O)c3cc(Br)ccc32)c1Br
inactive: [1] 47.1% | [2] 32.2% | [3] 27.1% | [4] 27.8% | [5] 8.75% | [6] 32.1%

CNc1c([N+](=O)[O-])cc2[nH]c(C)nc2c1[N+](=O)[O-]
inactive: [1] 22.4% | [2] 19.3% | [3] 42.9% | [4] 0.05% | [5] 0.95% | [6] 11.6%

NC(=O)O/N=C/c1ccccn1
inactive: [1] -12.1% | [2] 2.75% | [3] -17.4% | [4] -10% | [5] -2.65% | [6] -6.95%
